By inhibition is commonly meant the drop in the measured response relative to a control, in per cent.

The source of these data is PubChem BioAssay AID2174 (The Scripps Research Institute Molecular Screening Center, 2009).

Among all 320,000 compounds or so, about 500 (0.16%) were called active.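 Rule for the calls: active = inhibition above the mean of all tested compounds plus 3 SD, set per campaign (cut at about 14% in these data); inactive = the rest.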 The list comes from a sample in which actives are over-represented; it also holds similar structures and randomly drawn compounds.

For the experiment, the target named is Acyl-protein thioesterase 1 (Homo sapiens) (UniProt O75608). The experiment in a line: LYPLA1 inhibitors, primary screen, counter-screen for PME1 inhibitor project, biochemical, fluorescence polarization, FP-Rh probe ABPP (AID 2174).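 Note: inhibitors block serine hydrolase probe labeling of LYPLA1 so polarization falls; 0% = enzyme with DMSO and 100% = wells lacking LYPLA1.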 Conditions: recombinant LYPLA1, FP-Rh probe fluorescence polarization; at 5.9 µM; active compounds read high. (In general: A counterscreen serves to expose hits that act by an unwanted route or on another target.)
Acyl-protein thioesterase 1 (Homo sapiens), sequence (O75608 whole entry, looked up): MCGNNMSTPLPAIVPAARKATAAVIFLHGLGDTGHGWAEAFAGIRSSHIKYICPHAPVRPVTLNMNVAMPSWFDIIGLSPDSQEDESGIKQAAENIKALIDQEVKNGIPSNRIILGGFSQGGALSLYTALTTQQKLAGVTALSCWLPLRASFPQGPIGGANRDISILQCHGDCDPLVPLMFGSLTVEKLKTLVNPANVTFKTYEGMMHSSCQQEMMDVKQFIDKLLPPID
As for `Cc1sc2ncn(CC(=O)NCCCC(=O)NCc3ccc(F)cc3)c(=O)c2c1C`, the inhibition was 3.83% (inactive).

Turning to `O=[N+]([O-])c1ccc(N(CCO)Cc2ccccc2)c([N+](=O)[O-])c1`, the inhibition was -0.28% (inactive).

Turning to `O=C(CCCn1c(SCC(=O)c2ccccc2)nc2ccccc2c1=O)NCC1CCCO1` (stereo unspecified), the inhibition was 2.13% (inactive).

As to `Cc1c(C)c2ccc(OCC(=O)N3CCN(c4cccc(Cl)c4)CC3)cc2oc1=O`, the inhibition was 6.19% (inactive).

On to `CCN(CC(=O)Nc1c(F)cccc1F)C(=O)c1ccc(S(=O)(=O)N2CCCCC2)cc1`, for which the inhibition was 0.21% (inactive).

As to `Cc1ccc(C2=NN(C)c3nc4ccccc4n3C2)cc1`, the inhibition was -2.83% (inactive).

Regarding `COC(=O)c1ccc2ccccc2c1OC1OC(CO)C(O)C(O)C1NC(C)=O` (stereo unspecified), the inhibition was -2.18% (inactive).

On to `Cc1ccsc1/C=C1\SC(N2CCOCC2)=NC1=O`, for which the inhibition was -3.19% (inactive).

On to `CCc1c(SCCC(=O)O)nc2ccccc2c1C`, for which the inhibition was 2.67% (inactive).

In the case of `COCCCN(C(=O)CSCc1ccc(C)cc1)c1c(N)n(Cc2ccccc2)c(=O)[nH]c1=O`, the inhibition was -5.33% (inactive).

Turning to `O=C(O)c1ccccc1-c1ccccc1C(=O)NCCc1ccccc1`, the inhibition was -3.92% (inactive).

`CC1=C(C)C(=O)OC(C(C)C2CCC3C4CC=C5CC(OC6OC(COC7OC(CO)C(O)C(O)C7O)C(O)C(O)C6O)CC(O)C5(C)C4CCC23C)C1` (stereo unspecified): the inhibition is -11.7% (inactive).

For `O=C(NCCCN1CCCCC1)C1CCCN(c2ncnc3c2nc2n3CCCCC2)C1` (stereo unspecified), the inhibition is 4.5% (inactive).

In the case of `O=C1CN(C(=O)COc2c(Cl)cccc2Cl)c2ccccc2N1`, the inhibition is -0.08% (inactive).

Regarding `Cc1ccc(NC(=O)c2ccc(CSc3ncnc4nc[nH]c34)cc2)c(C)c1`, the inhibition was -1.38% (inactive).

For `C=CCNC(=O)c1cc(-c2ccccc2O)on1`, the inhibition was -0.65% (inactive).

As for `Cc1cccc(N2CCC(NCc3c(C(=O)N4CCCCC4)nc4c(C)cccn34)CC2)c1`, the inhibition is 0.61% (inactive).

Turning to `NS(=O)(=O)c1ccc(NC(=S)NNC(=O)c2cccs2)cc1`, the inhibition is 0.82% (inactive).

For the molecule `CCOc1ncccc1C(=O)OCC(=O)c1c[nH]c2ccccc12`, the inhibition is -4.27% (inactive).

In the case of `COc1ccc(C2C(C#N)=C(N)Oc3n[nH]c(C)c32)cc1CN1CCN(c2ccc(F)cc2)CC1` (stereo unspecified), the inhibition was -1.23% (inactive).

`Cc1ccc(CNC(=O)CCNS(=O)(=O)c2ccc(Br)s2)cc1`: the inhibition was 0.04% (inactive).

Regarding `CCOc1ccc(S(=O)(=O)N2CCCC(C(=O)N3CCC(C(N)=O)CC3)C2)cc1Cl` (stereo unspecified), the inhibition is -0.84% (inactive).

As to `CCOc1ccccc1N1CCN(C(=O)c2ccc3[nH]c(C)c(C)c3c2)CC1`, the inhibition was 14.2% (active).

In the case of `COC(=O)C1=C(C(=O)OC)[C@@H]2N(C)c3ccccc3[C@@]23C[C@@H](C(=O)OC)N(C(C)=O)C3=N1`, the inhibition is -0.85% (inactive).

Turning to `Cc1cccc(N2CCN(C(=O)CN(C)S(=O)(=O)c3ccc4c(c3)CCC(=O)N4)CC2)c1C`, the inhibition is 16.5% (active).

Take `CN(C)c1ccc(N/C=C/C(=O)C(F)(F)F)cc1`: the inhibition is -5.36% (inactive).

For `CCn1cc(CN2CCC(C(=O)Nc3cccc(-c4cccc(Cl)c4)c3)CC2)c(C)n1`, the inhibition was -1.53% (inactive).

For `O=C(c1ccc(Br)o1)N1CCN(CCOc2ccccc2)CC1`, the inhibition is 2.69% (inactive).

With `Cn1nccc1C(=O)N1CCCC(C(=O)c2ccc(Oc3ccccc3)cc2)C1` (stereo unspecified), the inhibition is 6.29% (inactive).

Consider `CN(CCOc1ccccc1)C(=O)c1cc(COc2c(F)cccc2F)on1`, for which the inhibition was 17.4% (active).

Turning to `Cc1cccc(N2CCN(C(=O)CCS(=O)(=O)c3ccc4c(c3)NC(=O)C(C)S4)CC2)c1C` (stereo unspecified), the inhibition was 2.02% (inactive).

With `CCN1C(=O)/C(=c2\s/c(=C3\Sc4ccccc4N3C)c(=O)n2C)N(C)C1=S`, the inhibition was -0.75% (inactive).

Take `CCN(CC)S(=O)(=O)c1ccc(N2CCOCC2)c(NC(=O)c2ccc(=O)n(C)n2)c1`: the inhibition is 3.13% (inactive).

For the molecule `CC(C)S(=O)(=O)c1csc(NC(=O)Nc2ccc(Cl)cc2)c1Cl`, the inhibition is -33.1% (inactive).

Regarding `CCN(CC)C(=O)CSc1ncnc2c1cnn2-c1ccccc1`, the inhibition was -1.45% (inactive).

As to `COc1ccc(S(=O)(=O)N(CCCN2CCCC2=O)Cc2cc3c(C)ccc(C)c3[nH]c2=O)cc1`, the inhibition was -0.26% (inactive).

For the molecule `Cn1cc(/C=C/C(=O)N2CCCC(C(=O)c3ccc(C(F)(F)F)cc3)C2)cn1` (stereo unspecified), the inhibition is -3.26% (inactive).

As for `CCN1C(=NCCc2cccnc2)N[C@@H](c2ccccc2)C(C(=O)OC)=C1C`, the inhibition is -0.51% (inactive).

Turning to `Cc1ccc(Oc2ccc3c(c2)C(=O)N(c2cccc4cccnc24)C3=O)cc1`, the inhibition is -5.81% (inactive).

In the case of `O=C(CCn1c(SCC(=O)c2ccccc2)nc2ccccc2c1=O)NCc1ccc(F)cc1`, the inhibition is 33.2% (active).

In the case of `COCCNc1nc2nonc2nc1N1CCCC1c1nccs1` (stereo unspecified), the inhibition is 1.24% (inactive).

For `CCCN(CCC)C(=O)C1c2ccccc2Oc2ccccc21`, the inhibition was -1.51% (inactive).

Regarding `CCn1c(CC(=O)Nc2ccc(C)cc2)nnc1SCC(=O)Nc1nc(C)cs1`, the inhibition is -2.24% (inactive).

For `CN(Cc1ccc(F)cc1Cl)S(=O)(=O)c1cccs1`, the inhibition was 4.05% (inactive).

On to `COc1ccccc1-n1c(=S)[nH]c2c(sc(=S)n2-c2ccc(C)cc2C)c1=O`, for which the inhibition is 2.01% (inactive).

In the case of `CC(C)CCNC(=O)CCNS(=O)(=O)c1ccc(Cl)cc1`, the inhibition is -1.02% (inactive).

Regarding `CCOc1ccc2ccccc2c1/C=N/NC(=O)c1c(C)cc(C)[nH]c1=O`, the inhibition is -5.43% (inactive).

Regarding `O=C(/C=C/c1cccc(C(F)(F)F)c1)N1CCN(c2ccccn2)CC1`, the inhibition is -2.76% (inactive).

Take `COc1ccccc1C(=O)NC(CCSC)C(=O)N1CCN(C/C=C/c2ccccc2)CC1` (stereo unspecified): the inhibition was 18.2% (active).

As to `CCOc1ccc(S(=O)(=O)N/N=C(\C)c2ccc(Cl)c(Cl)c2Cl)cc1`, the inhibition is 0.76% (inactive).

Regarding `O=C(CN1CCCCCC1)Nc1ccc(S(=O)(=O)N2CCCCC2)cc1`, the inhibition was 1.21% (inactive).

As to `Cc1ccc(N2CCN(C3=NC(=O)/C(=C\c4cccs4)S3)CC2)cc1`, the inhibition is 29% (active).

Regarding `COc1ccc(S(=O)(=O)N/N=C\c2ccc(OC)c(COc3ccc(C)cc3[N+](=O)[O-])c2)cc1`, the inhibition was 3.24% (inactive).

For the molecule `Cc1ccc(S(=O)(=O)N2CCC(C(=O)N[C@@H](C)C(=O)NCc3ccco3)CC2)cc1`, the inhibition is 48% (active).

`COc1cnn(-c2ccc([N+](=O)[O-])cc2)c(=O)c1Cl`: the inhibition is 3.8% (inactive).

Consider `O=C(O)c1ccccc1NC(=S)NC(NC(=O)c1ccccc1[N+](=O)[O-])C(Cl)(Cl)Cl` (stereo unspecified), for which the inhibition was 2.28% (inactive).
